Compounds without any hit were thinned out: in the full panel of roughly 83,000, 20% have a hit.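 The endpoint reported here, percent growth, reads 100 for growth as untreated, 0 for no net growth and -100 for all cells dead.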 Values without a mark were called inactive. Active and inactive are the calls of the source. How the source made its calls: active means growth percent below 10; inactive means the rest.
How the values were obtained:
Test in all cases: NCI-60 one-dose screen, 48 h (100 = growth as untreated, 0 = no growth, -100 = all killed)
Settings in all cases: 10 µM unless noted
SK-MEL-2 melanoma = tested on: SK-MEL-2 melanoma
EKVX NSCLC = tested on: EKVX NSCLC
SN12C renal = tested on: SN12C renal
UO-31 renal = tested on: UO-31 renal
TK-10 renal = tested on: TK-10 renal
ACHN renal = tested on: ACHN renal
CAKI-1 renal = tested on: CAKI-1 renal
A498 renal = tested on: A498 renal
CCRF-CEM leukemia = tested on: CCRF-CEM leukemia
MOLT-4 leukemia = tested on: MOLT-4 leukemia

| SMILES | growth (SK-MEL-2 melanoma) | growth (EKVX NSCLC) | growth (SN12C renal) | growth (UO-31 renal) | growth (TK-10 renal) | growth (ACHN renal) | growth (CAKI-1 renal) | growth (A498 renal) | growth (CCRF-CEM leukemia) | growth (MOLT-4 leukemia) |
| --- | --- | --- | --- | --- | --- | --- | --- | --- | --- | --- |
| COC(=O)C1=CCC(n2cnc3c(N)ncnc32)O1 (stereo not given) | 94.5% | 101% | 103% | 91.5% | 104% | 110% | 75.1% | 116% | 98.8% | 91.3% |
| NC(=O)NS(=O)(=O)c1ccc(N2N=C(C(F)(F)F)CC2c2cc(C(F)(F)F)cc(C(F)(F)F)c2)cc1 (stereo not given) | 11.2% | 58.5% | 83.5% | 49.6% | 85.6% | 80.7% | 78.9% | 70.1% | 37.4% | 43.2% |
| Oc1c(Cl)cc(Oc2cc(Cl)c(O)c(CN3CCOCC3)c2)cc1CN1CCOCC1 | 88.2% | 90.5% | 95.4% | 71.1% | 95.1% | 84.9% | 78% | 84.7% | 107% | 80.4% |
| CC(=O)OC1Oc2cc(C)c(C)cc2-c2oc(=O)c(-c3ccccc3)cc21 (stereo not given) | 17.3% | 40.5% | 43.6% | 16.5% | 13.9% | 34% | 24.8% | -1.55% (active) | -37.8% (active) | -20.4% (active) |
| O=C(NC1CCS(=O)(=O)C1)c1ccc(C(=O)c2ccccc2)cc1 (stereo not given) | 7.36% (active) | 96.3% | 105% | 76.5% | 137% | 98.1% | 98.2% | 110% | 127% | 109% |
| CN1CCN(CCCOc2ccc3ncnc(Nc4ccc(OCc5cccc(F)c5)c(Cl)c4)c3c2)CC1 | -40.1% (active) | 30.7% | 3.1% (active) | -4.76% (active) | -18% (active) | -50.7% (active) | -62.5% (active) | 26.1% | 2.72% (active) | -12.8% (active) |
| Cc1ccc(-c2cc(-c3ccccc3)n(-c3ccccc3)n2)cc1 | 74.6% | 98.6% | 107% | 79.1% | 99.4% | 95.3% | 94.5% | 92.1% | 84.9% | 81.5% |
| CC(NC(=O)Oc1cccc2ccccc12)c1ccccc1 (stereo not given) | 107% | 107% | 97.4% | 61.1% | 105% | 98.9% | 121% | 106% | 72% | 68.9% |
| O=C(NCCNC(=O)Oc1cccc2ccccc12)Oc1cccc2ccccc12 | 88.7% | 92.9% | 105% | 45.4% | 92.3% | 85.3% | 95% | 89.2% | 65.2% | 80.6% |
| CCOC(=O)Nc1ccc2c3c(cccc13)-c1ccccc1-2 | 24.8% | 48.4% | 42.2% | 21.1% | 45.5% | 50.6% | 16.5% | 76.2% | 55.4% | 36% |
| O=C(N/N=C/c1cccc([N+](=O)[O-])c1)c1ccc(Br)o1 | 103% | 103% | 142% | -25.2% (active) | 129% | 156% | 98.3% | 129% | 78.2% | 132% |
| CO[C@H]1/C=C/O[C@@]2(C)Oc3c(C)c(O)c4c(O)c(c(/C=N/N5C(C)CN(Cc6ccc(C#N)cc6)CC5C)c(O)c4c3C2=O)NC(=O)/C(C)=C\C=C\[C@H](C)[C@H](O)[C@@H](C)[C@@H](O)[C@@H](C)[C@H](OC(C)=O)[C@@H]1C (stereo not given in full) | 61.2% | 17.1% | 39.4% | 24.6% | 19.7% | 26.3% | 39.1% | 20.5% | 12.1% | -2.17% (active) |
| O=C(O)C1CCN(S(=O)(=O)c2ccc(-c3ccccc3)cc2)CC1 | 5.44% (active) | 103% | 101% | 101% | 133% | 109% | 104% | 104% | 90.1% | 107% |
| CC(=O)Nc1ccc(C(=O)COc2cccc(/C=C3\CCc4ccccc4C3=O)c2)cc1 | 51.2% | 80.3% | 99.5% | 5.8% (active) | 103% | 92.1% | 254% | 92.7% | 11.6% | 38% |
| CCN(CC)CCSc1ncnc2c1cnn2-c1ccc(S(N)(=O)=O)cc1 | 96.5% | 86.8% | 89.5% | 87.7% | 103% | 92.2% | 7.74% (active) | 92% | 88.4% | 85.6% |
| C(=C1c2ccccc2-c2ccccc21)c1ccncc1 | 42.9% | 59.5% | 51.2% | 49.5% | 64.6% | 71.5% | 29.6% | 62% | 59.3% | 39.5% |
| COc1ccc(CNC(=O)c2c(C)n([O-])c3ccccc3[n+]2=O)cc1 | 95.8% | 83.8% | 101% | 32.9% | 120% | 109% | 112% | 96.1% | 98.4% | 93.4% |
| COc1cc(/C=C\C(C)=N\Nc2ccccc2)ccc1O | 92.5% | 94.1% | 92.6% | 66% | 94.5% | 97.6% | 82.3% | 110% | 30.7% | 70.9% |
| O=C(O)CCNS(=O)(=O)c1ccc(-c2ccccc2)cc1 | 0.624% (active) | 91.6% | 95% | 92.8% | 136% | 97.9% | 104% | 115% | 111% | 118% |
| BrC1CC(Br)c2c1c1c(c3c2C(Br)CC3Br)C(Br)CC1Br (stereo not given) | 115% | 101% | 109% | 39.9% | 121% | 87.2% | 94.5% | 117% | 114% | 75.8% |
| C=CCNC(=O)/C(=C/c1cccc([N+](=O)[O-])c1)NC(=O)c1ccccc1 | 18.9% | 108% | 103% | 90% | 101% | 94% | 90.6% | 130% | 90.6% | 101% |
| CN(C)CCC(=O)Nc1ccc(-n2cc(-c3cccc(NC(=S)Nc4cccc(-c5cn(-c6ccc(NC(=O)CCN(C)C)cc6)nn5)c4)c3)nn2)cc1 | 91.6% | 101% | 91.4% | 135% | 142% | 117% | 130% | 108% | 48.4% | 47.2% |
| CCOC(=O)C1C(=O)NC(C(=O)OCC)(C(=O)OCC)C1CC (stereo not given) | 110% | 117% | 100% | 89.5% | 115% | 104% | 99.9% | 104% | 109% | 113% |
| CC[C@@H](C)/C=C(C)/C=C/C(=O)c1c(O)c(-c2ccc(O)cc2)cn(OC2CC(=O)CCC(C)OC(=O)CC2O)c1=O (stereo not given in full) | 19.8% | 5.02% (active) | 17.5% | -15.5% (active) | 43.1% | 0.984% (active) | -17.1% (active) | 28.7% | 2.11% (active) | 6.27% (active) |
| COc1cccc(/C=N/Nc2nc3ccccc3s2)c1OC | 81% | 95.7% | 102% | 85.1% | 64.8% | 79.7% | 78.8% | 121% | 77% | 74.4% |
| O=C(CSc1ncc(-c2ccccc2)n1-c1ccccc1)Nc1ccc(-c2nc3ccccc3s2)cc1 | 80.6% | 103% | 71.2% | 98.4% | 44.2% | 102% | 87.4% | 107% | 83.8% | 66.6% |

Source: PubChem BioAssay (NCI)
